Data from PubChem BioAssay AID1159580 (chemical genetic matrix, 2015).
Where “and” joins values, the source holds several entries; their conditions need not be identical. Equal values may be shown once. Hit rate of the full screen: of about 5,500 compounds, about 2,000 (36%) were called active. Inconclusive results (about 18%) are left out. Rule as the data show it: active = normalized growth mostly below about 0.91 (no sharp cut-off); inconclusive = no clear call, values can overlap the other calls; inactive = mostly above about 0.92. Some of the results follow.

Test: chemical genetic growth profiling, strain panel (AID 1159580);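 also: tested at 20 µM; growth read once vehicle control cultures reached saturation at 30 °C; 1 = growth at the plate median or of vehicle wells; lower values mean less growth of the strain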
Details: growth OD
[1] = S. cerevisiae deletion strains, locus YAL040C, strain CLN3, stronger effect = lower value
[2] = S. cerevisiae deletion strains, locus YER002W, strain NOP16, stronger effect = lower value
[3] = S. cerevisiae deletion strains, locus YMR307W, strain GAS1, stronger effect = lower value
[4] = S. cerevisiae deletion strains, locus YNL175C, strain NOP13, stronger effect = lower value
[5] = S. cerevisiae deletion strains, locus YNL197C, strain WHI3, stronger effect = lower value
[6] = S. cerevisiae deletion strains, locus YNL224C, strain SQS1, stronger effect = lower value
[7] = S. cerevisiae deletion strains, locus YNL322C, strain KRE1, stronger effect = lower value
[8] = S. cerevisiae deletion strains, locus YOR083W, strain WHI5 (second series), stronger effect = lower value
[9] = S. cerevisiae deletion strains, locus YPL241C, strain CIN2, stronger effect = lower value

Measured: normalized growth

COc1ccc(NC(=O)c2ccc(-c3ccc(-c4noc(C)n4)cc3C)cc2)cc1N1CCN(C)CC1
inactive: [1] 1.05 | S. cerevisiae deletion strains, locus YCL061C, strain MRC1 (second series), stronger effect = lower value 0.982 | S. cerevisiae deletion strains, locus YDR363W, strain ESC2, stronger effect = lower value 0.959 | [2] 1.01 | S. cerevisiae deletion strains, locus YJR075W, strain HOC1, stronger effect = lower value 0.974 | [3] 0.933 | S. cerevisiae deletion strains, locus YNL153C, strain GIM3, stronger effect = lower value 0.946 | [4] 1.02 | [5] 1.04 | [6] 1.01 | [7] 0.965 | [8] 0.939 | [9] 0.994

CC(=O)NCCc1c[nH]c2ccc(O)cc12
inactive: [1] 1 | S. cerevisiae deletion strains, locus YBR021W, strain FUR4, stronger effect = lower value 1.03 | S. cerevisiae deletion strains, locus YBR229C, strain ROT2, stronger effect = lower value 0.96 | S. cerevisiae deletion strains, locus YCL029C, strain bik1, stronger effect = lower value 0.98 | S. cerevisiae deletion strains, locus YDL035C, strain GPR1, stronger effect = lower value 1.01 | S. cerevisiae deletion strains, locus YDL074C, strain BRE1, stronger effect = lower value 0.953 | S. cerevisiae deletion strains, locus YDL101C, strain DUN1, stronger effect = lower value 0.977 | S. cerevisiae deletion strains, locus YDL134C, strain PPH21, stronger effect = lower value 0.993 | S. cerevisiae deletion strains, locus YDL185W, strain tfp1, stronger effect = lower value 0.983 | S. cerevisiae deletion strains, locus YDL192W, strain arf1, stronger effect = lower value 0.982 | S. cerevisiae deletion strains, locus YDR101C, strain arx1, stronger effect = lower value 0.929 | S. cerevisiae deletion strains, locus YDR150W, strain NUM1, stronger effect = lower value 1.01 | S. cerevisiae deletion strains, locus YDR162C, strain NBP2, stronger effect = lower value 0.999 | S. cerevisiae deletion strains, locus YDR318W, strain mcm21, stronger effect = lower value 0.992 | S. cerevisiae deletion strains, locus YDR388W, stronger effect = lower value 0.991 | S. cerevisiae deletion strains, locus YDR502C, strain sam2, stronger effect = lower value 0.985 | S. cerevisiae deletion strains, locus YEL061C, strain CIN8, stronger effect = lower value 0.984 | [2] 0.993 | S. cerevisiae deletion strains, locus YER110C, stronger effect = lower value 0.986 | S. cerevisiae deletion strains, locus YER155C, strain BEM2, stronger effect = lower value 0.998 | S. cerevisiae deletion strains, locus YER167W, strain BCK2, stronger effect = lower value 0.992 | S. cerevisiae deletion strains, locus YGL078C, strain dbp3, stronger effect = lower value 0.999 | S. cerevisiae deletion strains, locus YGL086W, strain mad1, stronger effect = lower value 0.962 | S. cerevisiae deletion strains, locus YGL248W, strain PDE1, stronger effect = lower value 0.98 | S. cerevisiae deletion strains, locus YGR078C, strain PAC10, stronger effect = lower value 1.01 | S. cerevisiae deletion strains, locus YGR135W, strain pre9, stronger effect = lower value 1.06 | S. cerevisiae deletion strains, locus YGR252W, strain gcn5, stronger effect = lower value 1.05 | S. cerevisiae deletion strains, locus YHR030C, strain SLT2, stronger effect = lower value 0.997 | S. cerevisiae deletion strains, locus YHR079C, strain IRE1 (second series), stronger effect = lower value 0.992 | S. cerevisiae deletion strains, locus YHR094C, strain hxt1, stronger effect = lower value 0.991 | S. cerevisiae deletion strains, locus YHR129C, strain ARP1, stronger effect = lower value 0.993 | S. cerevisiae deletion strains, locus YHR200W, strain rpn10, stronger effect = lower value 0.989 | S. cerevisiae deletion strains, locus YIL066C, strain RNR3, stronger effect = lower value 0.956 | S. cerevisiae deletion strains, locus YIL073C, strain SPO22, stronger effect = lower value 0.989 | S. cerevisiae deletion strains, locus YIL125W, strain kgd1, stronger effect = lower value 0.988 | S. cerevisiae deletion strains, locus YIR030C, strain dcg1, stronger effect = lower value 0.997 | S. cerevisiae deletion strains, locus YJL095W, strain BCK1, stronger effect = lower value 0.982 | S. cerevisiae deletion strains, locus YJL134W, strain LCB3, stronger effect = lower value 0.992 | S. cerevisiae deletion strains, locus YJL168C, strain set2, stronger effect = lower value 0.995 | S. cerevisiae deletion strains, locus YJL187C, strain SWE1 (second series), stronger effect = lower value 0.95 | S. cerevisiae deletion strains, locus YJR043C, strain POL32, stronger effect = lower value 0.99 | S. cerevisiae deletion strains, locus YKL009W, strain mrt4, stronger effect = lower value 0.978 | S. cerevisiae deletion strains, locus YKL068W, stronger effect = lower value 0.986 | S. cerevisiae deletion strains, locus YKL085W, strain MDH1 (second series), stronger effect = lower value 0.982 | S. cerevisiae deletion strains, locus YKL085W, strain MDH1, stronger effect = lower value 0.982 | S. cerevisiae deletion strains, locus YKL190W, strain CNB1, stronger effect = lower value 0.993 | S. cerevisiae deletion strains, locus YKR001C, strain vps1, stronger effect = lower value 0.978 | S. cerevisiae deletion strains, locus YLR039C, strain RIC1, stronger effect = lower value 0.95 | S. cerevisiae deletion strains, locus YLR058C, strain SHM2, stronger effect = lower value 0.982 | S. cerevisiae deletion strains, locus YLR102C, strain apc9, stronger effect = lower value 0.999 | S. cerevisiae deletion strains, locus YLR262C, strain YPT6, stronger effect = lower value 0.967 | S. cerevisiae deletion strains, locus YLR268W, strain sec22, stronger effect = lower value 0.983 | S. cerevisiae deletion strains, locus YLR330W, strain CHS5, stronger effect = lower value 0.989 | S. cerevisiae deletion strains, locus YLR342W, strain FKS1 (second series), stronger effect = lower value 1.07 | S. cerevisiae deletion strains, locus YLR371W, strain rom2, stronger effect = lower value 1.02 | S. cerevisiae deletion strains, locus YLR418C, strain cdc73, stronger effect = lower value 1.05 | S. cerevisiae deletion strains, locus YML016C, strain PPZ1, stronger effect = lower value 0.992 | S. cerevisiae deletion strains, locus YML032C, strain rad52, stronger effect = lower value 0.978 | S. cerevisiae deletion strains, locus YML124C, strain tub3, stronger effect = lower value 0.995 | S. cerevisiae deletion strains, locus YMR078C, strain ctf18, stronger effect = lower value 0.99 | S. cerevisiae deletion strains, locus YMR223W, strain ubp8, stronger effect = lower value 1.03 | S. cerevisiae deletion strains, locus YMR263W, strain SAP30, stronger effect = lower value 1 and 0.976 | [3] 1.05 | S. cerevisiae deletion strains, locus YNL067W, strain RPL9B, stronger effect = lower value 0.959 | S. cerevisiae deletion strains, locus YNL128W, strain TEP1, stronger effect = lower value 1.01 | [4] 1.01 | [5] 1.01 | [6] 1.02 | S. cerevisiae deletion strains, locus YNL233W, strain BNI4, stronger effect = lower value 0.966 | S. cerevisiae deletion strains, locus YNL250W, strain rad50, stronger effect = lower value 0.967 | S. cerevisiae deletion strains, locus YNL271C, strain bni1, stronger effect = lower value 0.982 | S. cerevisiae deletion strains, locus YNL298W, strain CLA4, stronger effect = lower value 1 | S. cerevisiae deletion strains, locus YNL307C, strain MCK1, stronger effect = lower value 0.987 | [7] 1.02 and 0.994 | S. cerevisiae deletion strains, locus YNR052C, strain pop2, stronger effect = lower value 0.996 | S. cerevisiae deletion strains, locus YOL006C, strain TOP1, stronger effect = lower value 0.933 | S. cerevisiae deletion strains, locus YOL012C, strain htz1 1.04 | S. cerevisiae deletion strains, locus YOL147C, strain pex11, stronger effect = lower value 0.993 | S. cerevisiae deletion strains, locus YOR061W, strain CKA2, stronger effect = lower value 0.963 | S. cerevisiae deletion strains, locus YOR069W, strain VPS5, stronger effect = lower value 0.997 | [8] 1.01 | S. cerevisiae deletion strains, locus YOR136W, strain idh2, stronger effect = lower value 0.989 | S. cerevisiae deletion strains, locus YOR144C, strain elg1, stronger effect = lower value 0.994 | S. cerevisiae deletion strains, locus YOR184W, strain ser1, stronger effect = lower value 1 | S. cerevisiae deletion strains, locus YOR316C, strain cot1, stronger effect = lower value 0.986 | [9] 1.01 and 0.993 | S. cerevisiae deletion strains, locus YPR119W, strain clb2, stronger effect = lower value 0.988 | S. cerevisiae deletion strains, locus YPR141C, strain kar3, stronger effect = lower value 0.981 | S. cerevisiae deletion strains, locus YPR163C, strain tif3, stronger effect = lower value 0.986 | S. cerevisiae deletion strains, locus YPR167C, strain met16, stronger effect = lower value 0.992 | S. cerevisiae deletion strains, strain wtn01, stronger effect = lower value 1 | S. cerevisiae strains, strain wild type, stronger effect = lower value 0.987
